Columns and labels:
Assay in all cases: PBM binding z-score (relative to random genomic background probes); higher = stronger binding; sequences stand for … in GC…GCGATTGACAGCGTAGAATGAAGG
[1] = system: PPARg:RXRa DBDmut IVT, anti-RXR (DBD mutation: RXRa K156A/R161A, NR concentration 270 nM, RXRa partner concentration 90 nM)
Method in brief: (§1)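 Regression normalization was applied to scanned fluorescence from custom Agilent 4×180K protein-binding microarrays. Before scanning, arrays were incubated 1 h with ligand-free nuclear receptor dimers, and binding was detected with antibodies against each partner (one per run). Binding z-scores use the random background probes as reference.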

[2] = system: PPARg:RXRa IVT, anti-PPARg (NR concentration 270 nM, RXRa partner concentration 90 nM)
Method in brief: as §1

[3] = system: PPARg DBDmut:RXRa IVT, anti-PPARg (DBD mutation: PPARg1 K132A/R137A, NR concentration 270 nM, RXRa partner concentration 90 nM)
Method in brief: as §1

[4] = system: PPARg DBDmut IVT, anti-PPARg (DBD mutation: PPARg1 K132A/R137A, NR concentration 270 nM)
Method in brief: as §1

[5] = system: PPARg homodimer (NR concentration 180 nM)
Method in brief: as §1

[6] = system: PXR:RXRa (NR concentration 270 nM, RXRa partner concentration 90 nM)
Method in brief: as §1

[7] = system: PXR homodimer (NR concentration 270 nM)
Method in brief: as §1

[8] = system: RARa:RXR (NR concentration 270 nM, RXRa partner concentration 90 nM)
Method in brief: as §1

[9] = system: RARa homodimer (NR concentration 270 nM)
Method in brief: as §1

[10] = system: RARb:RXRa (NR concentration 270 nM, RXRa partner concentration 90 nM)
Method in brief: as §1

Sequence | PBM binding z-score [1] | PBM binding z-score [2] | PBM binding z-score [3] | PBM binding z-score [4] | PBM binding z-score [5] | PBM binding z-score [6] | PBM binding z-score [7] | PBM binding z-score [8] | PBM binding z-score [9] | PBM binding z-score [10]
CAAACTAGGTTACCGGAAGGTCAAAGTCCGCATG | 7.31 | 6.8 | 1.12 | 1.42 | 4.03 | 4.47 | 1.65 | 5.36 | 1.39 | 3.9
CCGACTGGGGCGAGGTTACCATAACGCACAGCCA | 0.314 | 0.726 | -1.05 | -1.46 | 0.254 | 0.372 | -0.517 | 1.1 | -0.00275 | 0.965
ATATGTAGGTTATGGGGTCATTCAGTTTGCGCAT | 7.59 | 7.35 | 1.83 | 2.58 | 3.35 | 6.12 | 11.7 | 6.45 | 2.37 | 3.54
TCTGCTAGGTCAACCATGGTCAGCTAATCTGCTA | 4.75 | 4.6 | -0.545 | -0.0168 | 1.65 | 2.47 | -0.872 | 2.3 | -0.434 | 4.21
CGTCCAAGGTCAGCAGGTCAGGGAAAGCGACGTG | 3.07 | 3.53 | -0.625 | -0.856 | 4.09 | 3.83 | 0.492 | 5.33 | 1.3 | 5.27
TCTCGGAGGACACGTAGGTCAGAGCTTTCCAGAG | 1.13 | 0.761 | -0.418 | -1.11 | 0.0512 | 0.765 | -0.00599 | 0.992 | -0.463 | 2.54
TCTGCTAGGTCAGTGGGTCAGCTAACGAGCTGCC | 4.42 | 5.76 | 0.364 | -0.282 | 1.24 | 0.857 | -0.958 | 2.11 | -0.00938 | 3.77
GCTTACGGGTCAAATGTTATAGCATGAATAGAAT | 4.4 | 4.44 | 1.56 | 1.2 | 2.47 | 3.34 | -0.148 | 4.24 | 0.995 | 3.88
TCCGCTAGGTCAACGATGGTCAGCTAATCTGCTA | 3.72 | 3.71 | -0.291 | -0.242 | 0.617 | 1.19 | -0.762 | 1.69 | -0.297 | 4.13
TCTTGTAGATCAACAGGAGGTTATGAAAGATCGA | 1.42 | 0.582 | 0.881 | 1.46 | -0.255 | 0.762 | -0.367 | 0.694 | -0.449 | 0.283
CCTACTGGGCCATCAGGGCATTGATATCAACGTT | 3.95 | 3.99 | 0.633 | 0.588 | -0.00622 | -0.679 | -0.548 | -0.889 | -0.828 | 0.358
CCTACTGGGTCAAGGTCATTGATCAGTCAAAGCA | 6.45 | 7.7 | 0.76 | 0.202 | 2.56 | 5.07 | 2.3 | 4.8 | 0.915 | 4.73
CCTAGTGGGTCAAGGTCACACACGCTATAGGTAC | 6.82 | 8.11 | 2.26 | 1.37 | 4.57 | 4.75 | 1.48 | 5.41 | 2.82 | 4.87
CCTCGGAGGACAGAAGGTCAGAGCAGTCCGCTTT | 0.416 | 0.276 | -1.6 | -1.82 | 1.18 | 2.83 | -0.373 | 2.41 | 0.42 | 3.25
TCTGCTAGGTCAACGATAGTCAGCTAATCTGCTA | 4.19 | 4.2 | 0.616 | 0.703 | 0.481 | 1.31 | -0.482 | 1.98 | -0.872 | 3.99
CCTAGCAGGCCAGGGTCAATCAAGCATTTCGCTT | 0.298 | 0.837 | -1.44 | -2.02 | 1.08 | 3.43 | -0.3 | 4.4 | 0.17 | 2.72
AGTCAAAGTTCATCTAGGAAACGTAAGATATGCT | 0.0279 | 2.61 | 1.09 | 0.7 | 2.32 | 4.53 | 3.68 | 3.18 | 1.09 | 5.02
ACAATGAGGTTATACGTAGATCAGGGAAGAAAGT | 2.72 | 1.93 | 1.33 | 1.68 | 0.816 | 1.19 | 0.655 | 1.82 | 0.312 | 1.69
CAAACTAGGTCACAGAGGTCATAGTCCGTGCGTA | 8.64 | 9.13 | 4.61 | 1.67 | 6.77 | 6.52 | 12.2 | 7.31 | 3.54 | 5.27

Sequence | PBM binding z-score [1] | PBM binding z-score [2] | PBM binding z-score [3] | PBM binding z-score [4] | PBM binding z-score [5] | PBM binding z-score [6] | PBM binding z-score [7] | PBM binding z-score [8] | PBM binding z-score [9] | PBM binding z-score [10]
TTAACAAGGTGAGCTGAGGTCGTTGATCCAACTC | 1.96 | 2.33 | -0.0875 | 0.378 | -0.141 | 4.89 | 0.519 | 1.62 | -0.64 | 1.66
TCGAGTAGGTTACCTATGGGGCATTCAGCTTTCT | 2.71 | 2.51 | -0.176 | -0.57 | -0.445 | 0.0182 | -0.655 | 0.469 | -0.643 | 0.753
TAGCCTGGGTCATTCAGGGGCCAGTATAGAAAGC | 0.888 | 2.36 | 0.524 | -0.652 | 1.98 | 2.3 | -0.415 | 3.78 | -0.568 | 3.35
CATACTGGGCCACGAAAGGTCATTGATTCAGTGA | 4.74 | 5.55 | 1.83 | 0.862 | 2.89 | 5.4 | 1.75 | 5.41 | 0.959 | 4.16
ACAGACAGGTGAGTGAAGGTAACTCAACTGGACG | 0.567 | 0.507 | -0.777 | -0.0154 | -0.369 | -0.316 | -0.108 | 0.0758 | -0.165 | 0.486
ATCTGTAGGTAAAGATAGTTCAGTGAATGCAAAT | 1.63 | 1.5 | 0.849 | 0.832 | 0.977 | 1.03 | 0.786 | 0.946 | 0.896 | 0.675
CCTAGCAGGCCAATCTGGATCACTCAAGGCTTGA | 1.73 | 0.817 | -1.11 | -1.19 | -0.873 | -0.635 | -0.965 | -0.47 | -0.695 | 0.0834
GCTAGTTGGTCGGTAAAAGGTCACACACCGGTCG | 0.248 | 3.4 | 0.279 | 0.356 | 3.46 | 4.78 | 1.24 | 5.17 | 1.42 | 4.08
TCTTGTAGATCAACAGGAGGCTAAGAAAGATCGA | 1.2 | 0.746 | 0.507 | 0.151 | -1.21 | -0.24 | -0.799 | -0.313 | -0.265 | -0.249
ATCTCTAGGTAGCAAGTTCAGTGAAAGAGAGGAC | 0.208 | 0.604 | 0.0162 | 0.501 | 0.437 | 1.22 | 1.35 | 0.324 | 0.221 | 0.981
ACAATGAGGTTACCAAAGATCAGGGAAACGCTTG | 2.64 | 2.42 | 0.961 | 1.48 | 0.966 | 1.52 | 0.0541 | 2.2 | 0.0916 | 2.32
ATCTAAAGGTCGAGGTGAGTATAGAGAAAGGGAA | 0.937 | 2.41 | 1.38 | 1.16 | 2.16 | 2.7 | 1.07 | 3.32 | 1.18 | 4.33
ACTAGCAGGCCAAGGGTCACTCACGATTAGTCCG | 1.04 | 3.8 | 0.074 | -0.149 | 1.92 | 3.09 | -0.277 | 3.55 | 0.389 | 3.45
GGAACGAGGGCATGTTGATAGCAGAGTTTGATGG | 2.6 | 1.79 | 0.588 | -0.313 | 0.877 | 0.633 | 0.542 | 0.117 | 0.262 | 1.81
CCTACTGGGCCAAACAGGTCATTGATGCCGATAA | 4.31 | 3.92 | 0.0161 | -0.301 | 1.42 | 1.37 | 0.801 | 1.71 | 0.102 | 1.68
AGAATGAGGTTAAGATAAGGGAAACAGAATACAT | 2.37 | 2.34 | 1.82 | 1.35 | 1.38 | 1.12 | 0.744 | 1.8 | 1.27 | 1.83
ACTAGTTGGCCAGCTGAGGTCACACACAATTCGG | 0.715 | 1.85 | 0.578 | 0.0549 | 2.34 | 4.59 | 1.49 | 4.57 | 0.503 | 3.19
GATACAGGGTCAAGGCCAGAGAACGCGTATTGAT | 2.63 | 3.9 | 1.58 | -0.524 | 2.6 | 3.71 | 0.476 | 4.41 | 1.07 | 4.49
CCTATGAGTTGACCATAAGGGCAACCGAAGCTCG | -0.0484 | 0.26 | -0.849 | -0.386 | 1.05 | 1.1 | 0.421 | 1.51 | 0.579 | 1.72

From the supplement of paper PMC6555819
